Bioassay records (PubChem BioAssay)
NPSR antag: blocks cAMP signaling of the human neuropeptide S receptor; Q6W5P4; CHO-NPSR cells, cAMP TR-FRET, antagonist mode; Potency, µM (top dose mostly 38.3 µM), most hits filed as inhibitors; 220,000 tested, 1% active; note: nearly all actives have a fitted effect of over 50% in size
ClpP mod: qHTS Assay for Activators of ClpP; purified B. subtilis ClpP, FRET peptide cleavage, 20 min; 340,000 tested, 1.9% active; Potency, µM (titrated, usually from 57.5 µM); ATP-dependent Clp protease proteolytic subunit (Bacillus subtilis (strain 168)), P80244; AID 651965, 2013; active = well fitted falling curve with a large enough effect; inconclusive = small, poorly fitted or top-dose-only effect; inactive = no such curve, though single readings can be large or run the other way; note: the source files actives as falling curves though it sought activators and does not explain the sign; nearly all actives have a fitted effect of over 65% in size
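Buffer: 100 mM Tris/HCl pH8, 100 mM KCl, 0.05% low protease BSA, 2.5% glycerol, 0.01% Tween-20. ClpP 10 microg/mL final; 20 min RT; delta FRET normalized to ADEP and DMSO controls.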
IL2 activator: activates IL-2 in a cell-based reporter assay; activation, % (series mostly up to about 46 µM); IL-2 activation reporter assay, cell-based qHTS; stimulated with anti-CD3/CD4/CD28 beads; in transgenic mouse T cells; AID 652025; 360,000 tested, 0.065% active; in the data active = activation above about 50%; inconclusive = mostly about 30% to 49%
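Quantitative HTS in unstimulated transgenic mouse T cells, with memory T cells as non-tolerant control and PMA/ionomycin as tolerance-bypass control. Compound pretreatment lasted 60 minutes before 18 h bead stimulation; EGFP/DsRed fluorescence read.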
PKM2 act: PKM2 (human) enzyme activation; P14618; purified PKM2, Kinase-Glo ATP luminescence, activation; response scale: 0% is enzyme alone, no compound; Potency, µM (titrated, usually from 57.5 µM), hits mostly activators; 260,000 tested, 0.34% active; note: nearly all actives have a fitted effect of over 55% in size
Target sequence (P14618 whole entry, looked up): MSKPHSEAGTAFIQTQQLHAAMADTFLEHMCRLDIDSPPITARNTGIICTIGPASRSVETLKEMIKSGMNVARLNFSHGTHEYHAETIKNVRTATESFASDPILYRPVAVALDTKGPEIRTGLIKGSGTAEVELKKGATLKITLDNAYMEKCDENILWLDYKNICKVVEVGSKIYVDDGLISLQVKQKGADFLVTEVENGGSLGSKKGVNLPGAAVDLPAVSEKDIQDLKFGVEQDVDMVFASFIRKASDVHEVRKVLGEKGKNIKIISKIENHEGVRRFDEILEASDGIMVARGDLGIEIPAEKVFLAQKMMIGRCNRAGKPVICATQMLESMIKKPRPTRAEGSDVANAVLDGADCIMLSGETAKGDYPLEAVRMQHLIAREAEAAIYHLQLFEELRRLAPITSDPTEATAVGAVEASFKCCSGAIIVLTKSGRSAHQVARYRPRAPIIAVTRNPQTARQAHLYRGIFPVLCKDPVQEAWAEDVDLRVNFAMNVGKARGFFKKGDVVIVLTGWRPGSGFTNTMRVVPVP
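hPK-M2, >95% pure; 0.1 mM ADP / 0.5 mM PEP final; imidazole pH7.2 buffer w/ 7 mM MgCl2, 50 mM KCl; 1 h RT; Kinase-Glo lum. Intermediate enzyme activity for dual inhibitor/activator qHTS.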
Large screens that a line does not name were inactive. The list is not random: actives were taken first. Their share in the collection is about 2%. Unless noted, calls come from the whole dose curve; as a rule, active = well fitted curve in the direction sought with a large enough effect; inconclusive = small, poorly fitted or top-dose-only effect, or another doubt; inactive = no such curve, though single readings can be large; an effect the other way counts as inactive or inconclusive.

COc1ccc(S(=O)(=O)N2CCOCC2)cc1NC(=O)COC(=O)C1CC2CCCC(C1)C2=O (stereo not drawn)	none (no result: NPSR antag)
Cc1nnc2c3ccccc3nc(Nc3ccccc3C(=O)O)n12	ClpP mod 15.8µM (no result: NPSR antag, IL2 activator, PKM2 act)
COc1ccc2[nH]c(=O)c(CN(CCc3ccccc3)Cc3nnnn3CC3CCCO3)cc2c1 (stereo not drawn)	ClpP mod 25µM
COc1ccc(C(=O)OCC(=O)c2ccccc2)cc1S(=O)(=O)N1CCOCC1	none
COc1ccc(CN2C(=O)Cc3c2nc(N)c2c(N)nc(N4CCCCC4)c(C#N)c32)cc1	none (no result: ClpP mod, IL2 activator)
COC(=O)c1ccccc1NC(=O)N1CCCC1	ClpP mod 16µM
COCCNc1nnc(SC(C)C(=O)Nc2ccc(-c3nc4ccc(C)cc4s3)cc2)s1 (stereo not drawn)	ClpP mod 17.8µM
CCN(CCn1cccn1)Cc1c(C(=O)N2C[C@@H](C)O[C@@H](C)C2)nc2ccc(Cl)cn12	none (no result: ClpP mod)
CCn1c(SCC(=O)Nc2ccccc2)nc2c1c(=O)n(C)c(=O)n2C	PKM2 act 7.9µM
CCOC(=O)c1ccc(NC(=O)c2ccnn2C)cc1	none (no result: NPSR antag, PKM2 act)
COc1ccc(CC(NC(C)=O)C(=O)NC2CCN(c3nc(C)cc(C)c3C#N)CC2)c(OC)c1 (stereo not drawn)	ClpP mod 13µM
O=S(=O)(c1cccc(F)c1)N1CCN(c2ncnc3scc(-c4ccc(F)cc4)c23)CC1	ClpP mod 25µM (no result: NPSR antag, PKM2 act)
Cc1cccc(NS(=O)(=O)c2ccc(C3CCCCC3)cc2)n1	ClpP mod 22µM
Cc1ccc(Oc2cc(NN3CCCCC3)c([N+](=O)[O-])cc2[N+](=O)[O-])c(Cl)c1	none (no result: NPSR antag)
O=C(CN1C(=O)c2cccc3cccc(c23)C1=O)N1CCN(Cc2ccc3c(c2)OCO3)CC1	ClpP mod 25µM
CN(C)C(=O)COc1ccc2ccc(=O)oc2c1	ClpP mod 32µM
O=C(Nc1ccc(/C=C/c2nc3ccccc3o2)cc1)c1cccc(C(F)(F)F)c1	ClpP mod 15.8µM
CC1=C(C(=O)N2CCCC(N3CCN(c4cccc(C(F)(F)F)c4)CC3)C2)OCCO1 (stereo not drawn)	none (no result: NPSR antag)
CCN1CCN(CC(=O)c2cc(Cl)ccc2Cl)CC1	none
COc1ccc(CCn2c(=N)c(S(=O)(=O)c3ccc(Cl)cc3)cc3c(=O)n4ccccc4nc32)cc1	IL2 activator 80 (no result: NPSR antag, PKM2 act)
CCCC(=O)Nc1nc2nc(-c3ccccc3)cc(-c3ccccc3)n2n1	ClpP mod 13µM
Cc1ccc(S(=O)(=O)NCc2ccccc2)cc1C(=O)N(C)CC(=O)Nc1ccccc1Br	none (no result: NPSR antag, PKM2 act)
COc1ccc(-c2nc(CCNC(=O)c3cccs3)cs2)cc1OC	ClpP mod 28µM (no result: NPSR antag, IL2 activator, PKM2 act)
COc1cc(CNCCCN2CCOCC2)c(Br)cc1OC(C)C	none (no result: NPSR antag)
COc1ccc2oc(C(=O)OC(C)C(=O)N3CCC(C)CC3)c(C)c2c1 (stereo not drawn)	ClpP mod 25µM (no result: NPSR antag, PKM2 act)
CCOC(=O)c1c(-c2ccccc2Cl)cn2ccccc12	NPSR antag inconclusive, ClpP mod 25µM
COc1ccc(C(=O)Nc2ncc(C)s2)cc1S(=O)(=O)N1CCCC1	none (no result: ClpP mod)
O=C(CN(Cc1ccccc1)S(=O)(=O)c1ccc(Br)cc1)NCC1CCCO1 (stereo not drawn)	ClpP mod 25µM (no result: NPSR antag)
CCOc1ccc(NC(=O)c2ccc(NC(=S)NC3CC3)cc2)cc1	none (no result: ClpP mod)
O=S(=O)(c1cccnc1)N1CCN(c2nc(-c3cccs3)nc3ccccc23)CC1	ClpP mod 32µM (no result: NPSR antag, IL2 activator, PKM2 act)
CCN1CCc2c(C#N)c(N3CCOCC3)nc(NCc3ccccc3)c2C1	none
Cc1cccc(NS(=O)(=O)c2ccc(C3CCCCC3)cc2)c1	none
CN(C)CCCn1c(N)c(C#N)c2nc3ccccc3nc21	none (no result: ClpP mod)
O=C1CCCCN1CC(=O)N1CCCC(Nc2ccc(F)c(F)c2)C1 (stereo not drawn)	none (no result: NPSR antag, PKM2 act)
Cc1ccc(S(=O)(=O)c2c(N)n(/N=C/c3ccco3)c3nc4ccccc4nc23)cc1	ClpP mod 8.9µM
COc1cccc(C(=O)Nc2ccc(-c3nc4ccccc4o3)c(O)c2)c1	ClpP mod 28µM
COc1cc(C(=O)NCCOc2cc(C)cc(C)c2)c(Br)c(OC)c1OC	none
CCCOc1c(Cl)cc(C(=O)NC)cc1OC	none
